Assay outcomes (PubChem)
Pf growth 96h: Primary qHTS for delayed death inhibitors of the malarial parasite plastid, 96 hour incubation; P. falciparum luciferase reporter growth, 96 h; Potency, µM (titrated, usually from 28.7 µM), without a hit: top-dose activity change, negative = inhibition, hits mostly inhibitors; 6.9% of 320,000 active
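Two-generation exposure (96 h) targets delayed-death phenotype. Reporter parasites carrying integrated firefly luciferase, in red cells at 2% hematocrit and 0.05% parasitemia final, kept at 37 C, 5% CO2; luminescence loss indicates inhibition.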
HCV inhibitor: qHTS Assay for Inhibitors of Hepatitis C Virus (HCV). Huh7.5.1 HCVcc-Cre infection, luciferase reporter, 44 h. 3.4% of 340,000 active. Potency, µM (highest dose often 41.8 µM), for inactives: at the highest dose activity change, negative = inhibition, actives largely listed as inhibitors
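Infectious HCVcc-Cre (~0.5 moi) was added to cells just after compound, with cells seeded 4 h earlier at 1,000 per well. Luciferase activity after 44 h culture reported infection; substrate was incubated 15 min at room temperature before reading.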
AmpC inh detg: qHTS Inhibitors of AmpC Beta-Lactamase (assay with detergent) | P00811 | AmpC hydrolysis of nitrocefin, absorbance 480 nm, 0.01% Triton | Potency, µM (doses to about 114 µM), for inactives: top-dose activity change, negative = inhibition, hits mostly inhibitors | 0.041% of 370,000 active;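 note: 0% = no-compound wells and -100% = no-enzyme wells; nearly all actives have a fitted effect of over 25% in size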
Target sequence (P00811 whole entry, looked up): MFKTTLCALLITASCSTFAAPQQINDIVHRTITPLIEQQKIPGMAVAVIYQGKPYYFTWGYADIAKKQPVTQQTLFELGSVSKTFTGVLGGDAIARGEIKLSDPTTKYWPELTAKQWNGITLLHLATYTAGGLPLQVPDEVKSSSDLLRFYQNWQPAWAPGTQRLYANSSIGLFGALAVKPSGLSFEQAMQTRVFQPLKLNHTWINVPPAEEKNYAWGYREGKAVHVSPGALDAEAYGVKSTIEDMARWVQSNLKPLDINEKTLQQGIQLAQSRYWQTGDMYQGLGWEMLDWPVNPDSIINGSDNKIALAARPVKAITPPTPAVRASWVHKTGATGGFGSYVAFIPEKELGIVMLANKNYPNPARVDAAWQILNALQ
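AmpC (5.3 nM in the dispensed reagent) in 20 mM phosphate pH 7.0 with 0.01% (detergent screen) or 0.0001% Triton X-100 was preincubated with compounds for 15 min at room temperature. Nitrocefin was then added from an 800 uM solution, and hydrolysis was followed at 480 nm.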
AMA1 RON2 block: qHTS for Inhibitors of AMA1-RON; Towards Development of Antimalarial Drug Lead: Primary Screen | Potency, µM (titrated, usually from 58.2 µM), for the others: top-dose activity change, negative = inhibition, most hits filed as inhibitors | AID 720542, 2013 | AlphaScreen AMA1-biotinylated RON2 peptide binding | Plasmodium falciparum AMA1 (3D7) - RON2 peptide interaction | 0.2% of 360,000 active;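 note: 0% = vehicle wells and -100% = peptide control; nearly all actives have a fitted effect of over 45% in size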
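AMA1 (3D7) with his tag at 25 nM final met compounds first, then biotinylated RON2 peptide at 25 nM; detection used donor plus acceptor beads, 10 µg/mL apiece, read by AlphaScreen after 30 min at room temperature.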
AmpC inh no detg: qHTS Inhibitors of AmpC Beta-Lactamase (assay without detergent); P00811; AmpC nitrocefin hydrolysis, absorbance 480 nm, 0.0001% Triton; Potency, µM (top dose mostly 57.1 µM), for inactives: at the highest dose activity change, negative = inhibition, hits mostly inhibitors; 0.52% of 330,000 active; AID 485341, 2010;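 note: plate controls were no compound for no effect and no enzyme for full effect; nearly all actives have a fitted effect of over 20% in size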
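20 mM phosphate pH 7.0 + 0.01% (detergent screen) or 0.0001% Triton X-100; 5.3 nM AmpC reagent; cpd preinc 15 min RT; nitrocefin (800 uM stock) to start; A480 q20 s × 4 min; Activity was normalised to no-enzyme and no-compound control wells.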
Pf growth 48h: Primary qHTS for delayed death inhibitors of the malarial parasite plastid, 48 hour incubation | AID 504832, 2011 | P. falciparum luciferase growth in erythrocytes, 48 h | Potency, µM (highest dose often 28.7 µM), inactives show at the highest dose activity change, negative = inhibition, usual class: inhibitors | 5.9% of 310,000 active
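Luciferase-expressing parasites in RBCs, 2% Hct / 0.1% parasitemia final; RPMI 1640 + 0.5% Albumax; 37 C, 5% CO2, one generation; luminescence read-out, lower signal = inhibition.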
Starred values were filed as active, the others as inactive; ? = inconclusive; · = no result given; [ ] = dose if it differs, or a comment. Shown are actives, neighbours in structure and some others; about 11% of the full set was active somewhere. Calls come from the whole dose curve; as a rule, active = well fitted curve in the direction sought with a large enough effect; inconclusive = small, poorly fitted or top-dose-only effect, or another doubt; inactive = no such curve, though single readings can be large; an effect the other way counts as inactive or inconclusive. Unless noted, % is set by controls: 0 for no effect and ±100 for the full control effect; potency is the fitted concentration of half-maximal effect.

SMILES	Pf growth 96h	HCV inhibitor	AmpC inh detg	AMA1 RON2 block	AmpC inh no detg	Pf growth 48h
COc1cccc(NC(=O)c2c(-c3ccc(C)cc3)nnc3ccccc23)c1	·	·	0.1%	·	·	·
O=C(O)c1cccc(NC(=S)NC(=O)c2ccncc2)c1	9.28µM*	6.6%	-4.1%	-10.7%	-19.3%	32.0%
CCc1nc(SCC(=O)NNC(=O)C(C)C)c2ccccc2n1	11.7µM*	4.4%	-0.2%	59.2%	?	?
CC(C)C(=O)NNC(=O)CSc1nc(C2CCCCC2)nc2ccccc12	1.47µM*	6.6%	-5.0%	65.2%	-4.9%	0.6%
CCOC(=O)c1sc(NC(=O)CSc2nccc(C)n2)nc1C	0.0%	-19.4%	0.1%	-6.4%	-10.7%	-21.3%
COc1ccc(-c2c(C#N)c(SCc3c(C)noc3C)nc3c2C(=O)CC(C)(C)C3)cc1	45.8%	15.9%	-0.5%	37.2%	-12.6%	-23.8%
CCCCNC(=O)c1cccc(-n2cnc3cccnc32)c1C	·	·	5.8%	·	·	·
Cc1cccn2c(=O)c(C(=O)NCCc3ccccc3)c(O)nc12	·	·	18.7%	·	·	·
O=S(=O)(/N=C(/Nc1cccc2ccccc12)c1ccccc1)c1ccc(F)cc1	-5.9%	-6.4%	?	11.2%	-32.1%	3.9%
Cc1cccc2sc(N(CCCN(C)C)C(=O)COc3ccccc3)nc12	·	·	-4.5%	·	·	·
CCCCCn1c(=N)c(S(=O)(=O)c2ccc(C)cc2)cc2c(=O)n3cc(C)ccc3nc21	·	·	9.4%	·	·	·
COc1ccc2c(c1)c1c(c(=O)n(Cc3ccccc3)c(=O)n1Cc1ccc(C)cc1)n2C	·	·	0.0%	·	·	·
Cc1onc(-c2ccccc2Cl)c1C(=O)NC(=S)Nc1ccc(C(C)C)cc1	13.1µM*	?	-10.8%	76.9%	-2.9%	5.22µM*
COCCNC(=O)c1c(N)n(Cc2ccco2)c2nc3ccccc3nc12	13.1µM*	-14.2%	-15.9%	69.3%	157.1%	13.1µM*
Cc1ccc(-c2cc(C(=O)NCCc3ccccc3)c3c(-c4ccc(C)cc4)[nH]nc3n2)cc1	·	·	2.3%	·	·	·
COc1ccc(-c2[nH]ncc2CN2CCCC(C(=O)c3ccc(OC)cc3OC)C2)cc1 (configuration not stated)	0.828µM*	8.4%	9.3%	2.9%	44.4%	13.1µM*
CCCN(CC(=O)Nc1ccccc1OC)C(=O)c1ccc2c(c1)NC(=O)C(C)S2 (configuration not stated)	?	-9.6%	3.3%	56.8%	0.2%	10.4µM*
Cc1cc(F)ccc1NC(=O)C(C(C)C)N1Cc2ccccc2C1=O (configuration not stated)	·	·	-4.6%	·	·	·
C=CCN(CC=C)C(=S)NC(=O)c1ccc(OC)cc1	26.8%	-16.8%	-7.0%	63.7%	-11.1%	?
Cc1ccc(C)c(NC(=O)CSc2nccn2-c2cccc(C)c2C)c1	·	·	-9.4%	·	·	·
CN(C)CCNC(=O)C(=O)Nc1ccc2c(c1)N(S(=O)(=O)c1cccs1)CCC2	13.1µM*	?	?	-14.1%	40.9%	?
O=NCc1ccc([N+](=O)[O-])o1	13.5µM*	·	·	·	·	?
CCC(O)CNC(=O)NC(=C(Cl)Cl)c1ccc(C)c(F)c1 (configuration not stated)	-26.0%	15.8µM*	-16.3%	10.4%	-14.0%	?
CCN1C(=O)C(CC(=O)Nc2ccc(OC)cc2)N(CCc2ccc(OC)cc2)C1=S (configuration not stated)	-43.6%	?	-5.5%	-25.1%	6.0%	?
Cc1cccc(N2CCN(C(=O)n3ccnc3)CC2)c1C	11.7µM*	?	-9.8%	-3.6%	-7.7%	?
SMILES	Pf growth 96h	HCV inhibitor	AmpC inh detg	AMA1 RON2 block	AmpC inh no detg	Pf growth 48h
CCCCSc1nnc2n(-c3ccc(OC)cc3)c(=O)c3c4c(sc3n12)COC(C(C)C)C4 (configuration not stated)	·	·	4.5%	·	·	·
Cc1ccc2c(c1)S/C(=C\c1cccc[n+]1C)N2CCO	-8.7%	?	1.2%	-6.4%	-10.5%	3.29µM*
COc1cc(C2C(=O)N(C3CCC(C)CC3)CC(=O)N2CCc2ccc(Cl)cc2)ccc1OC(C)C (configuration not stated)	·	·	5.1%	·	·	·
Cc1nnc(SCC(=O)Nc2nsc(-c3ccccc3)n2)s1	7.38µM*	?	-8.4%	-2.6%	-14.1%	26.2%
O=C(CCC1N=C2c3ccccc3N=C(SCc3ccccc3Cl)N2C1=O)NCCc1ccccc1 (configuration not stated)	·	·	17.5%	·	·	·
Cc1ccccc1-c1nc(CN2CCCC2c2ccc(F)cc2)c(C)o1 (configuration not stated)	16.6%	4.5%	1.5%	-2.2%	15.7%	10.4µM*
CCOC(=O)c1ccc(S(=O)(=O)Nc2ccc3cn[nH]c3c2)cc1	11.7%	11.2µM*	-10.1%	-3.7%	-30.6%	1.5%
COc1ccccc1CN1COc2ccc3c(C)cc(=O)oc3c2C1	·	·	23.7%	·	·	·
CC(=O)N1CN(C2CC(C)(C)NC(C)(C)C2)Cc2c1sc1c2CCCC1	11.7µM*	?	-4.2%	0.3%	-27.4%	11.7µM*
CC1(C)CC(NC(=O)c2ccc(-c3ccc([N+](=O)[O-])cc3)o2)CC(C)(C)N1	?	-6.0%	5.0%	0.0%	-5.1%	10.4µM*
Cc1cc(C)c(C)c(S(=O)(=O)Nc2ccc3cn[nH]c3c2)c1C	?	12.6µM*	1.8%	-8.2%	-22.3%	?
CC(C)(C)OC(=O)N1CCN(C(=O)[C@H](Cc2ccc(O)cc2)n2cc(CCO)nn2)CC1	30.4%	12.6%	6.2%	7.2%	-8.7%	34.5%
CCN(CC)CCCNC(=O)c1cn(CC)c2cc(N3CCN(C(=O)c4ccco4)CC3)c(F)cc2c1=O	?	4.0%	2.8%	-1.2%	57.7%	7.38µM*
C[n+]1ccccc1/C=C1\Sc2ccccc2N1CCO	2.08µM*	?	1.3%	-2.0%	-7.0%	?
CN(C)C(=O)Nc1cccc(OC(=O)N(C)C)c1	·	0.0%	2.2%	-8.5%	-7.0%	-9.7%
